Screens (PubChem BioAssay)
Compounds with a hit are over-represented: about 2.9% of the library has one in this group of screens.
ADAM17 inh – inhibitors of human ADAM17. 370,000 compounds, 0.83% hits. recombinant ADAM17, EDANS/DABCYL FRET peptide cleavage. inhibition, % at 6.95 µM. P78536;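 active = inhibition above the mean of compounds lying between control limits plus 3 SD, set per campaign, cut at about 8.5% in these data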;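 note: 0% = DMSO-only wells as the low control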
ADAM10 inh – inhibits human ADAM10; recombinant ADAM10, EDANS/DABCYL FRET peptide cleavage, 3 h; 370,000 compounds, 0.62% hits; O14672; inhibition, % at 7 µM;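 active = inhibition above a per-campaign cutoff equal to the mean of compounds falling between control-based bounds plus 3 SD, cut at about 20% in these data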;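 note: 0% = DMSO wells while the 100% control is not disclosed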
KLK7 zymogen act – activators of human kallikrein-7 zymogen | P49862 | purified proKLK7, EDANS-DABCYL substrate fluorescence; 100% is mature enzyme control, 0% vehicle | activation, % at 7 µM | 370,000 compounds, 0.9% hits;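 active = activation above the mean of all tested compounds plus 3 SD, computed per campaign excluding outliers beyond control limits, cut at about 13% in these data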
PLC-beta3 inh – PLC-beta3 (human) inhibition, primary screen | Purified PLC-beta3, fluorogenic substrate, fluorescence | 370,000 compounds, 0.18% hits | Q01970 | inhibition, % at 12.2 µM; in the data active = inhibition above about 11%;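 note: 0% = median of compound wells on plate and 100% = full blocker control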
PLC-gamma1 inh – PLC-gamma1 (human) inhibition, primary screen. AID 720700. inhibition, % at 12.2 µM. 370,000 compounds, 0.84% hits. purified PLC-gamma1, fluorogenic substrate, fluorescence. P19174; in the data active = inhibition above about 9.5%
proKLK7 act conf – confirmation of human kallikrein-7 zymogen activators; activation, % at 7 µM; 3,200 compounds, 68% hits; shares compounds with KLK7 zymogen act; purified proKLK7, EDANS-DABCYL substrate fluorescence; scaled: vehicle 0, mature enzyme 100;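 active = activation, as change over the incubation, above the mean of all tested compounds plus 3 SD, cut at about 13% in these data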
EDANS-DABCYL int – fluorescence interference counter-screen for KLK7 activators; shares compounds with KLK7 zymogen act; EDANS-DABCYL substrate fluorescence interference, no enzyme, 4 h; solvent 0%, active enzyme control 100%; activation, % at 7 µM; 3,200 compounds, 80% hits; AID 686952;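 active = activation above the all-compound mean plus 3 SD, ignoring values outside control-based bounds, cut at about 4.8% in these data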;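 note: value is the 4 h activation minus the activation read at time zero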
K7 EDANS ctr – optically interferes with EDANS-DABCYL fluorescence, kallikrein-7 activator counter-screen | EC50, µM | 250 compounds, 20% hits | shares compounds with KLK7 zymogen act | EDANS-DABCYL peptide fluorescence interference, no enzyme;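 active = compounds that raise the fluorescence signal in this interference counterscreen, with EC50 at or below 10 µM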;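 note: intact quenched peptide substrate alone read at 355 nm excitation and 520 nm emission; signal is fluorescence gain from T0 to T4 after four hours at room temperature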
* = called active by the depositor; i = inactive; x = no result given.

SMILES	ADAM17 inh	ADAM10 inh	KLK7 zymogen act	PLC-beta3 inh	PLC-gamma1 inh	proKLK7 act conf	EDANS-DABCYL int	others
CCC(NC(=O)COc1cc2c(c3oc(=O)c(C)c(C)c13)CCC(C)(C)O2)C(=O)O (stereo not drawn)	i	i	37.6*	i	i	72.7*	73.6*
CCOC(=O)c1cn(C2CC2)c2c(F)c(NCCCN(C)C)c(F)cc2c1=O	-120.9	-326.0	19.9*	-249.2	-165.7	10.9	12.1*
NCCc1nnc(SCC(=O)Nc2ccc(Br)cc2)o1	-3.7	-8.3	0.6	-1.9	-1.1	x	x
O=C(Nc1cccc2c1C(=O)NC2=O)c1ccc(S(=O)(=O)N2CCCC2)cc1	-79.6	-188.7	21.6*	i	i	257.9*	264.0*
COc1ccc(-c2cc3nc(CCl)[nH]c(=O)c3s2)cc1	i	i	19.2*	-172.8	-105.5	3.1	3.5
Nc1ccc(-c2nc3ncccc3o2)cc1	i	i	38.5*	i	i	58.0*	71.2*
CCN1CCCC1Cn1cnc2c([nH]c3ccc(C)cc32)c1=O (stereo not drawn)	-114.6	-393.3	16.1*	-75.2	-56.6	4.8	5.0*
Cn1c(=O)c2cc(S(=O)(=O)N3CCN(c4ccc(F)cc4)CC3)ccc2n(C)c1=O	3.4	-4.0	0.3	1.6	-1.3	x	x
CCNc1nc(N)c(C(=C(C#N)C#N)c2ccccc2)s1	i	i	32.6*	i	i	138.8*	138.6*
Cc1ccc(S(=O)(=O)NCCC(=O)OCC(=O)N2CCCC2=O)cc1C	-1.6	-9.1	0.3	-6.1	1.9	x	x
CCCN1C(=O)c2ccccc2NC1c1ccc(C)cc1 (stereo not drawn)	-371.7	i	14.5*	-341.3	-286.6	9.6	7.3*
COc1ccc(OC)c(CN2C(=O)CSCCC2(C)c2nnnn2C2CCCC2)c1 (stereo not drawn)	-4.7	-4.5	0.4	1.8	-2.8	x	x
CC(=O)c1ccc(-c2ccc(C(=O)NCC(c3ccco3)N(C)C)o2)cc1 (stereo not drawn)	-318.5	i	19.2*	-398.7	-253.8	5.5	11.5*
CCOc1ccccc1-c1cnc(NC)cn1	-374.4	i	14.6*	-256.2	-199.1	31.3*	28.4*
CCN=c1scc(C)n1/N=C/c1ccc(O)c(O)c1O	5.5	2.7	-0.5	-19.4	-8.0	x	x
COc1ccc(NC(=O)CCN2CCCCC2)cc1	-4.4	-0.7	0.0	-0.9	0.6	x	x
CC(C)CSc1ncccc1-c1nc2ccccc2[nH]1	-9.0	-29.6	0.2	-8.3	-1.7	x	x
COc1cc(-c2ccc3oc(-c4cccc(C)c4)c(C#CC4(O)CCCCC4)c3c2)cc(OC)c1OC	-135.3	i	83.1*	i	i	-9.1	1.8
CCNC(=O)N(C)c1nncnc1C(=O)NC	-4.8	-0.9	0.3	-8.8	6.1	x	x
COc1ccc2c(c1)c1ncn(CCN3CCCCC3)c(=O)c1n2C	-287.4	i	16.7*	-453.9	-309.0	1.3	-0.4
COC(=O)[C@]12C[C@H](CC(=O)NCCCCc3ccccc3)C(=O)N(Cc3cccc4ccccc34)C1=C[C@H](C1CCCC1)O[C@@H]2C	-6.0	-13.1	0.0	-7.1	3.4	x	x
COC(=O)c1ccc(S(=O)(=O)N2CCC(NC(=O)CCc3ccccc3)CC2)cc1	-0.1	-3.6	0.4	0.6	0.8	x	x
COc1ccc(-c2cc(C(=O)OCC(=O)N3CCOCC3)c3ccccc3n2)cc1	-93.5	-263.0	59.1*	i	i	144.1*	141.2*
O=C1c2ccccc2/C(=C\c2ccc(O[C@@H]3CCCCO3)cc2)N1c1ccccc1	-46.4	-176.0	100.4*	i	i	3.6	15.1*
O=C(O)c1ccc(-c2nc(-c3ccccc3)c(-c3ccccc3)[nH]2)cc1	i	i	46.2*	i	i	78.8*	81.1*
SMILES	ADAM17 inh	ADAM10 inh	KLK7 zymogen act	PLC-beta3 inh	PLC-gamma1 inh	proKLK7 act conf	EDANS-DABCYL int	others
O=c1cccc2n1Cc1cc3ccccc3nc1-2	i	i	47.2*	i	i	60.0*	69.0*
Cc1nnc(NC(=O)C2CCCN2S(=O)(=O)c2ccc(Cl)cc2)s1 (stereo not drawn)	-1.2	-3.5	0.8	-6.4	-0.9	x	x
Cc1cc(C)cc(NC(=O)C2CCN(S(=O)(=O)c3ccc4c(c3)NC(=O)C(C)S4)CC2)c1 (stereo not drawn)	4.4	18.0	0.9	-9.1	5.2	x	x
COc1cccc(-n2c(SCC(N)=O)nnc2-c2ccncc2)c1	-1.6	-0.3	0.8	5.2	1.2	x	x
O=C(COC(=O)c1cc(Br)ccc1O)NNC(=O)c1cccs1	-4.3	-12.1	25.1*	-9.8	-4.6	20.7*	23.6*
Cc1ccc2cc(CN(CC3CCCO3)C(=O)NC3CCCCC3)c(=O)[nH]c2c1C (stereo not drawn)	-5.5	-9.5	0.1	3.0	0.8	x	x
CCOC(=O)NN1C(=O)c2ccccc2NC1c1ccc(OC)cc1 (stereo not drawn)	i	i	36.4*	i	i	19.6*	22.7*
O=C(OC12CCCN(C1)/C(=C/c1cccc(Cl)c1)C2)c1ccco1 (stereo not drawn)	1.4	-8.4	0.4	-7.5	0.2	x	x
CN(C)/C=N/c1nc2nccc(-c3ccccn3)n2n1	-34.9	-130.4	12.1	-282.5	-230.9	x	x
Cc1ccc(S(=O)(=O)NCCc2cn3nc(C)c(C)nc3n2)cc1C	-461.1	i	57.9*	i	i	41.3*	49.3*
COc1ccc(CN2C(=O)[C@]3(NCCc4c3[nH]c3ccc(OC)cc43)c3cc(F)ccc32)cc1	3.6	11.0	0.7	0.0	0.2	x	x
CC1(c2ccncc2)Nc2ccccc2-c2nc3ccccc3n21 (stereo not drawn)	i	i	57.3*	i	i	-3.4	-1.8
CCOC(=O)[C@]12CCCC=C1N(Cc1ccc3c(c1)OCO3)C(=O)[C@H](CC(=O)N1CCCCC1)C2	-2.6	-5.2	0.5	1.5	-0.2	x	x
COCCn1c(C)cc(/C=C(\C#N)C(=O)OCC(=O)Nc2ccc(S(N)(=O)=O)cc2)c1C	-2.4	-19.3	13.7*	-17.9	-10.1	1.4	0.1
Cc1ccc(S(=O)(=O)NN2C(=O)c3ccccc3NC2c2ccccc2)cc1 (stereo not drawn)	-84.3	-265.9	17.2*	-202.1	-174.4	3.9	4.9*
CC(C)OCCCn1c(=NC(=O)c2cccs2)c(C#N)cc2c(=O)n3ccccc3nc21	i	i	54.0*	i	i	68.5*	63.0*
COC(=O)[C@H](CC(C)C)N(CCCc1cn(CC2CCCCC2)nn1)S(=O)(=O)c1ccccc1Br	3.6	7.1	0.7	-0.1	0.8	x	x
C=CCN1C(=O)[C@@H](CC(=O)N2CCCCC2)[C@]2(C(=O)OCC)CCCCC/C=C/12	-0.9	1.6	-0.4	0.2	2.3	x	x
